# The full ranking holds about 110,000 compounds; the median of “z-score” is about -0.1, and the highest 2% start at about 2. The sample holds the highest values, similar compounds and a random draw of the others, so the mix is not that of the screen. The source made the active and inactive calls.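 Rule for the calls: active = z-score in the third read window above 3 or below -3; inactive = the rest.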
# Biological target: Metabotropic glutamate receptor 8 (Rattus norvegicus) (UniProt P70579)
# Assay: mGluR8 Gi/Go-coupled signaling modulation – cell-based, rat, thallium flux, HTS, primary screen (AID 488969)
# Settings: HEK293 rat mGluR8, GIRK (G protein-gated inwardly rectifying potassium channel) thallium flux, FluoZin2; at 10 µM; stronger effect = higher value; submaximal glutamate (EC20) added with thallium
# Metabotropic glutamate receptor 8 (Rattus norvegicus), sequence (P70579 whole entry, looked up): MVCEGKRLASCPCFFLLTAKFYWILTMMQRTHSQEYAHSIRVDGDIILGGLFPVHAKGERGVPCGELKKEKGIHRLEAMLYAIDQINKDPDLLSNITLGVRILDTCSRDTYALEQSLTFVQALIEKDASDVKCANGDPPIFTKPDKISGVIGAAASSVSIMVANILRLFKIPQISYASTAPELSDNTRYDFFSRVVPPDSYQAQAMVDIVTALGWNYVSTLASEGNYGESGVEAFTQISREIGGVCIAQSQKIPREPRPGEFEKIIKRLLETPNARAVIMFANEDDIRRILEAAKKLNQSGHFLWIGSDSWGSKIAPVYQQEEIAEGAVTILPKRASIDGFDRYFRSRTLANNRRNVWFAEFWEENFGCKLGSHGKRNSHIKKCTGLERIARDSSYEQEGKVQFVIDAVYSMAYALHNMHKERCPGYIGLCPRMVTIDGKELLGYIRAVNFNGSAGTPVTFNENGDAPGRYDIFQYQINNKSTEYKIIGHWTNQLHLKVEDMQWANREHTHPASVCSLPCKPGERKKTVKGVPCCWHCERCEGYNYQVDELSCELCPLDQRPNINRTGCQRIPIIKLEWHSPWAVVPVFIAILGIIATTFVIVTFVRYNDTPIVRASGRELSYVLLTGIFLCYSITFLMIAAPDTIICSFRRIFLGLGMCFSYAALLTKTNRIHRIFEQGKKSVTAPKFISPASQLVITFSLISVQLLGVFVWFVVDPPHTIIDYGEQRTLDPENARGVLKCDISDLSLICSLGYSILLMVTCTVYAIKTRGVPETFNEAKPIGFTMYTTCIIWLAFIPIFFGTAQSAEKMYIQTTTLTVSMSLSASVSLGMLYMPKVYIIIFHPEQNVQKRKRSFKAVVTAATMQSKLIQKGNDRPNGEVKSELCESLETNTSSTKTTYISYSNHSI
row,SMILES,z-score
1,Cc1cccc(N=c2oc3cc(O)ccc3cc2C(N)=O)c1,0.0144
2,O=C(O)/C=C/C(=O)Nc1ccccc1C(=O)Nc1ccccc1,0.317
3,CCOC(=O)c1c(C)[nH]c(C(=O)COC(=O)c2ccccc2NC(=O)c2ccco2)c1C,-0.00749
4,Cc1ccccc1OCC(=O)NC(=S)Nc1ccc(N2CCOCC2)c(Cl)c1,0.328
5,COC(=O)c1cc2oc(C)cc2n1CC(=O)Nc1cc(C)cc(C)c1,-0.162
6,Cc1ccc(Cn2c(SCC(N)=O)nc3c2c(=O)n(C)c(=O)n3C)cc1,-0.328
7,O=C(Cc1ccc(Cl)cc1)Nc1ccc(N2CCN(C(=O)c3ccco3)CC2)c(Cl)c1,2.13
8,O=C(CCS(=O)(=O)c1ccc(Cl)cc1)NCCN1C(=O)S/C(=C\c2ccccc2F)C1=O,-0.162
9,COc1ccc(NC(=O)Nc2ccc(C)cc2OC(F)F)cc1OC,-0.0436
10,CC1CCC(NC(=O)Cn2c(=O)[nH]c3ccsc3c2=O)CC1 (stereo not drawn),-0.274
11,Cc1ccc2c(c1)c1c(n2CC(O)Cn2nc(C)c(Br)c2C)CCCC1 (stereo not drawn),0.191
12,Cc1cc(C(F)(F)F)nn1Cc1n[nH]c(=S)n1-c1cccc(Cl)c1,-0.0907
13,S=c1[nH]nc(-c2ccncc2)n1/N=C/c1ccccc1,-0.00784
14,Cc1onc(-c2ccccc2Cl)c1C(=O)NC1CCS(=O)(=O)C1 (stereo not drawn),-0.0472
15,COc1ccc(OC)c(CNC(=O)CCN2C(=O)COc3ccccc32)c1,0.307
16,O=C(CSCc1ccc(Br)cc1)N=Nc1c(O)[nH]c2ccccc12,2.84
17,COc1cc(O)c(C(C)=O)cc1OC,0.68
18,CCOC(=O)C1=C(N)c2ccccc2CC1C(C)C (stereo not drawn),-0.175
19,Cc1cc2[nH]c(=S)[nH]c2cc1C,0.151
20,COc1ccc(/C=N/NC(=O)C(=O)Nc2ccccn2)cc1OC,0.813
21,O=C1/C(=C/c2cccnc2)Oc2cc(OS(=O)(=O)c3ccc(Cl)cc3)ccc21,0.0689
22,Cc1ccc(S(=O)(=O)N2CC(O)CC2C(=O)Nc2ccc3c(c2)CCC3)cc1 (stereo not drawn),2.07
23,COc1cc2c(cc1NC(=O)COc1ccccc1OC)oc1ccccc12,5.54 (active)
24,C=C(C)CNC(=S)N/N=C1\CCCCc2ccccc21,3.15 (active)

row,SMILES,z-score
1,COC(=O)C1=C(C)NC(C)=C(C(=O)OC)C1c1ccc(OC(=O)c2ccco2)cc1,-0.519
2,CC1CC(C)CN(C(=O)c2cc(-c3ccccn3)nc3ccccc23)C1 (stereo not drawn),-1.27
3,Cc1c(Cl)cccc1NC(=S)N1CCN(Cc2ccc3c(c2)OCO3)CC1,0.334
4,CCOC(=O)C1=C(C)OC(N)=C(C#N)C1c1cncc(-c2ccc(F)cc2)c1 (stereo not drawn),2.92
5,Cc1cc(NC(=O)CSc2nc(C3CC3)nc3sc(C)c(C)c23)no1,12.4 (active)
6,O=C(O)/C=C\C(=O)Nc1ccccc1F,0.0594
7,O=S(=O)(c1ccc(F)cc1)N1CCN(c2ncnc3c2cnn3-c2ccccc2)CC1,2.11
8,COc1cccc(NS(=O)(=O)c2ccc(NC(C)=O)cc2)c1,-0.261
9,CC(C)(C)NS(=O)(=O)c1ccc2c(c1)oc(=O)c1cc(S(=O)(=O)NC(C)(C)C)ccc12,-0.0322
10,CC(C)OC(=O)c1cc2c(ccn2C)n1CC(=O)N(Cc1ccccc1)c1ccccc1,-0.243
11,CCOC(=O)c1ccc(NC(=O)Nc2ccc(OC)c(OC)c2)cc1,6.79 (active)
12,CCOC(=O)CCC(=O)N1CCOCCOCCN(C(=O)CCC(=O)OCC)CCOCC1,-0.107
13,S=c1nn[nH]n1C12CC3CC(CC(C3)C1)C2,2.46
14,O=C(CC1Nc2ccccc2NC1=O)NCCCN1CCCCCC1 (stereo not drawn),2.07
15,CCN(CC)CCn1c(=S)[nH]c2ccccc2c1=O,-2.46
16,Cc1ccc(-c2nc3ccccc3o2)cc1NC(=S)NC(=O)/C=C/c1ccco1,0.0248
17,CC(C)(C)C(=O)CN1C(=O)C2(OCCO2)c2ccccc21,0.508
18,O=C(Nc1ccccc1N1CCOCC1)C1CCN(S(=O)(=O)c2cccc(C(F)(F)F)c2)CC1,-0.294
19,CCOC(=O)NC1(C(F)(F)F)NC(=O)N(C2CCCCC2)C1=O (stereo not drawn),2.9
20,CCOc1ccc2nc(N3C(=O)/C(=C/c4ccc(Cl)cc4)NC3=S)sc2c1,1.05
21,O=c1[nH]cnc2scc(-c3ccccc3)c12,0.259
22,O=C(CSc1nccc2ccccc12)N1CCN(c2ccccn2)CC1,-1.6
23,CCN(CC)S(=O)(=O)c1ccc(C(=O)NCc2ccc3c(c2)cc(C)n3C)cc1,-0.388
24,COc1ccc(OC)c(-c2cc(C(=O)Nc3c(C)nn(Cc4ccccc4Cl)c3C)no2)c1,-0.834

row,SMILES,z-score
1,Cc1cccc(C(=O)NCC2CCCO2)c1 (stereo not drawn),2.21
2,COc1ccc(C(=O)NNC(=O)CN2CCC(n3nnc4cc(F)ccc43)CC2)cc1,-0.223
3,C#CC1(O)CC(C)N(C)C(C)C1 (stereo not drawn),-0.0403
4,CC(C)c1ccc2[nH]c(O)c(N=NC(=O)c3cccc(S(=O)(=O)N4CCCCC4)c3)c2c1,-0.156
5,CC(C)(C)n1ncc2c(=O)n(Cc3ccc(Cl)cc3Cl)cnc21,-1.25
6,NC(=O)c1ccc(C(F)(F)F)n(Cc2ccc(Cl)cc2)c1=O,-0.45
7,Cn1c(=O)[nH]c2cc(Cl)cnc21,0.0453
8,Cc1nnc(N2C(=O)C(O)=C(C(=O)c3ccco3)C2c2ccc(C(C)(C)C)cc2)s1 (stereo not drawn),-0.554
9,NC(=O)c1ccc(Cc2ncc(C(F)(F)F)cc2Cl)s1,4.24 (active)
10,C/C(=N\NC(=O)c1ccco1)c1cc2ccccc2o1,0.664
11,O=c1cc(CSc2nnc(-c3ccccc3)o2)c2ccccc2[nH]1,0.487
12,O=C(O)C1CC=CCC1C(=O)Nc1cc(Cl)ccc1Cl (stereo not drawn),-0.205
13,CC1Cc2ccccc2N1CC(=O)c1c(N)n(Cc2ccccc2)c(=O)n(C)c1=O (stereo not drawn),-0.314
14,Cc1ccc(S(=O)(=O)Nc2cc(C(=O)NCCN3CCCC3)ccc2N2CCCCC2)cc1,1.81
15,O=C(O)CN=C(NS(=O)(=O)c1ccc(Cl)cc1)c1ccccc1,0.274
16,Cc1ccc(-c2ccc(/C=C/C(=O)c3ccccc3)o2)cc1,-0.233
17,O=C(Nc1ccncc1)c1ccc2c(c1)C(=O)N(CC1CCCO1)C2=O (stereo not drawn),-0.193
18,CCOc1ccc2nc(NC(=O)c3ccoc3C)sc2c1,-0.855
19,CCCn1nnnc1NC(=O)c1cccs1,0.876
20,CC1CCN(C(=S)Nc2ccc(SC(F)F)cc2)CC1,0.000321
21,O=C(CNC(=O)c1ccccc1F)NCCOc1cccc(Cl)c1Cl,-0.0129
22,CC12CC3(C)CC(C)(C1)CC(C(=O)NC(=S)NC(C)(C)C)(C2)C3,0.0601
23,O=C(COC(=O)Cn1cnc2ccccc2c1=O)Nc1ccccc1Sc1ccc(Cl)cc1,0.148
24,Cc1ccc(S(=O)(=O)/N=C(/NC(=S)Nc2ccccc2)c2ccccc2)cc1,0.34

row,SMILES,z-score
1,Cc1ccccc1Cn1cc(NC(=O)c2nc3ncccn3n2)cn1,2.77
2,CCn1c2ccccc2c2cc(NC(=O)CC(C)=O)ccc21,-0.32
3,CC(C)C(=O)Nc1nnn(C)n1,9.51 (active)
4,O=C(Nc1nnc(-c2ccco2)o1)c1ccc2ccccc2c1,2.95
5,COc1ccc(NC2CS(=O)(=O)CC2NCc2ccccc2)cc1 (stereo not drawn),0.261
6,CC12CCC(C(=O)Nc3ccc(SC(F)F)cc3)(CC1=O)C2(C)C (stereo not drawn),0.519
7,CS(=O)(=O)N1CCN(c2ccccc2NC(=O)c2ccco2)CC1,-0.175
8,CCCNC(=O)C1CNc2ccccc2O1 (stereo not drawn),-0.2
9,CCOC(=O)c1c(C)[nH]c2c1cc(O)c1ccccc12,4.58 (active)
10,N#Cc1c(N)nc2c3c(sc(=N)c2c1N)NC(=O)CC3c1ccccc1 (stereo not drawn),-0.0395
11,COc1ccccc1C1(CCNS(=O)(=O)c2ccc(C)cc2)CCOC(C(C)C)C1 (stereo not drawn),-0.293
12,Cc1ccccc1N=Nc1c(C)[nH]n(C(N)=S)c1=O,2.97
13,Cc1ccc(NC(=S)N/N=C/c2c(C)nn(-c3ccccc3)c2N2CCCC2)cc1,0.376
14,CN(C)S(=O)(=O)c1cccc(NC(=S)Nc2cc(Cl)cc(Cl)c2)c1,8 (active)
15,COc1cccc(OC)c1OCCCCCc1c(C)n[nH]c1C,-0.231
16,Cc1nn(C)c(C)c1/C=C(\C#N)C(N)=O,-0.273
17,COc1ccc2cc3cc(C(=O)NC(C)C)oc3nc2c1,0.629
18,O=C(Nc1ccccc1)c1ccc(S(=O)(=O)NCc2ccco2)cc1,-0.18
19,CC(OC(=O)CN(C)S(=O)(=O)c1ccc(Cl)cc1)C(=O)Nc1ncc(Cl)cc1Cl (stereo not drawn),-0.285
20,Cc1cccc(-c2nc(CSCC(=O)N3CCN(c4ccccn4)CC3)c(C)o2)c1,-1.37
21,CCCCNC(=S)NNC(=O)c1csc(C(C)C)c1,0.133
22,Cc1cccc(NC(=S)NNC(=O)c2csc(C(C)C)c2)c1,8.28 (active)
23,Cc1ccc(NC(=O)c2ccc3c(c2)N(CC(=O)N2CCCCC2)C(=O)C(C)(C)O3)cc1,-0.4
24,O=C(CCCc1nc(-c2ccccc2)no1)N1CCOCC1,0.382

row,SMILES,z-score
1,N#CC1(P(=O)(c2ccccc2)c2ccccc2)CC1,-0.0596
2,C#CCOC(=O)C(NC(=O)c1ccccc1)=C1CCCCC1,-0.603
3,CC1CN(S(=O)(=O)c2ccc(C(=O)Nc3nnc(-c4ccc5c(c4)CCCC5)o3)cc2)CC(C)O1 (stereo not drawn),2.42
4,CNC(=O)c1ccc(-n2nc(C)cc2-c2ccccc2)cc1,-0.167
5,O=C(NNC(=O)c1ccccc1-n1cccc1)c1ccc(Cl)cc1Cl,0.632
6,O=C1CS/C(=N\C(=O)N2c3ccccc3Sc3ccccc32)N1,7.66 (active)
7,CC1CCC(NC(=O)CC2Oc3ccccc3NC2=O)CC1 (stereo not drawn),-0.471
8,CCOC(=O)Nc1ccc(OC)cc1S(=O)(=O)N1CCCCC1,0.612
9,O=C(c1cc2sccc2n1Cc1ccccc1)N1CCCc2ccccc21,-0.795
10,CCn1c2ccccc2c2nnc(SCC(=O)OCN3C(=O)c4ccccc4C3=O)nc21,-0.087
11,CC1(C)Cc2nc3sc4c(OCc5ccccc5)ncnc4c3cc2CO1,-0.0531
12,CCN(CC)CCCn1c(=S)[nH]c2cc(OC)c(OC)cc2c1=O,-0.0622
13,Cc1c(NC(=O)CC(=O)Nc2c(C)n(C)n(-c3ccccc3)c2=O)c(=O)n(-c2ccccc2)n1C,-0.0936
14,O=C(Nc1ccccc1)N1CCN(c2ccc(F)cc2)CC1,0.147
15,CCOc1cc2[nH]c(=S)n(CCN3CCCCC3C)c(=O)c2cc1OCC (stereo not drawn),0.258
16,CS(=O)(=O)c1ccc(Sc2nc3ccccc3[nH]2)c([N+](=O)[O-])c1,-0.102
17,N#Cc1c(-c2ccccc2)[nH]c(=S)[nH]c1=O,-0.744
18,CCc1ccccc1NC(=O)c1cc2sccc2n1C,-0.142
19,COc1ccc2nc(SCc3cnc(C)nc3N)[nH]c2c1,0.0366
20,CCCOC(=O)c1ccc(NC(=O)Oc2ccccc2)cc1,0.454
21,Cn1c2ccccc2c2c(C(=O)N3CCN(C(=O)c4ccco4)CC3)cn(C3CCCCC3)c(=O)c21,-0.126
22,COc1ccc(-c2csc(NC(=O)CN3C(=O)CCC3=O)n2)cc1OC,-0.147
